Results published in the supplement of paper PMC13380429.
A number with no mark means an inactive call.

Test system: Vero E6 infected with SARS-CoV-2
Assay: inhibition of SARS-CoV-2 cytopathic effect; higher = more antiviral protection, active = above 15
Conditions: 48 h

SMILES | inhibition of SARS-CoV-2 cytopathic effect (1 nM) [%] | inhibition of SARS-CoV-2 cytopathic effect (8.33 nM) [%] | inhibition of SARS-CoV-2 cytopathic effect (100 nM) [%] | inhibition of SARS-CoV-2 cytopathic effect (833.33 nM) [%] | inhibition of SARS-CoV-2 cytopathic effect (10000 nM)
CNC(=O)c1cc(COc2nnc(Nc3ccc(Cl)cc3)c3ccoc23)ccn1 [telatinib] | 0.06 | 2.23 | -1.3 | 0.04 | 0.53%
Cc1cc([N+](=O)[O-])ccc1NS(=O)(=O)c1cc(Cl)ccc1Cl | -3.81 | -2.34 | -0.48 | 0.28 | 2.09%
CCCOc1ccc2c(c1)CC[C@@H]1[C@@H]2CC[C@]2(C)[C@@H](OC)CC[C@@H]12 [promestriene] | -1.76 | -1.33 | -0.65 | -2.33 | -2.79%
O=c1[nH]c(CCl)nc2sc3c(c12)CCCC3 | -1.17 | -1.84 | -1.12 | 0.17 | 12.3%
COc1ccc(C(=O)Nc2sc3c(c2C(N)=O)CCCC3)cc1OC | -0.36 | -0.47 | -3.78 | -0.85 | 0.05%
O=C(Nc1ccc(S(=O)(=O)Nc2nccs2)cc1)C(c1ccccc1)c1ccccc1 | -0.78 | 3.67 | 2.47 | 2.29 | -2.52%
CCOc1cc2ncc(C#N)c(Nc3ccc(OCc4ccccn4)c(Cl)c3)c2cc1NC(=O)/C=C/CN(C)C [neratinib] | 0.12 | -2.36 | -7.88 | -0.85 | -8.5%
O=C(OCCOCCO)c1ccccc1Nc1cccc(C(F)(F)F)c1 [etofenamate] | 1.16 | -1.53 | 0.55 | -0.46 | -2.39%
CC(C)OC(=O)[C@H](C)N[P@](=O)(CO[C@H](C)Cn1cnc2c(N)ncnc21)Oc1ccccc1 [tenofovir-alafenamide] | -2.51 | -1.55 | -0.12 | -2.51 | 3.48%
CC(C)(C)c1ccc(C(=O)CCCN2CCC(OC(c3ccccc3)c3ccccc3)CC2)cc1 [ebastine] | 0.86 | 1.48 | 0.7 | -2.23 | -4.94%
Cc1cc(/C=C/c2ccc3cc(N(C)C)ccc3[n+]2C)c(C)n1-c1ccccc1 [pyrvinium-pamoate] | -1.06 | -0.84 | -3.02 | -2.46 | -13.7%
CC[C@H]1OC(=O)[C@H](C)[C@@H](O[C@H]2C[C@@](C)(OC)[C@@H](O)[C@H](C)O2)[C@H](C)[C@@H](O[C@@H]2O[C@H](C)C[C@H](N(C)C)[C@H]2O)[C@](C)(O)C[C@@H](C)C(=O)[C@H](C)[C@@H](O)[C@]1(C)O [erythromycin] | -0.74 | -0.54 | -1.16 | 2.65 | 1.91%
CCN(CC)C(=O)N[C@H]1C[C@@H]2c3cccc4[nH]cc(c34)C[C@H]2N(C)C1 [terguride] | -0.35 | -0.23 | -0.57 | -2.15 | -0.04%
O=C(OCCN1CCOCC1)c1cccnc1Nc1cccc(C(F)(F)F)c1 [morniflumate] | -1.61 | -3.25 | -3.87 | -4.12 | -5.47%
CC(=O)O[C@@H]1CC[C@@]2(C)[C@@H](CC[C@]3(C)[C@@H]2C(=O)C=C2[C@@H]4[C@@H](C)[C@H](C)CC[C@]4(C)CC[C@]23C)[C@@]1(C)C(=O)O [acetyl-11-keto-beta-boswellic-acid] | -1.38 | -3.19 | -1.26 | -0.71 | -0.995%
O=C(Nc1cccc2c(=O)cc(-c3nnn[nH]3)oc12)c1ccc(OCCCCc2ccccc2)cc1 [pranlukast] | -0.09 | 2.87 | 0.47 | -3.27 | 1.15%
CNC(=O)[C@@H](Cc1ccccc1)N(C)C(=O)[C@@H](Cc1ccc2ccccc2c1)N(C)C(=O)/C=C/CC(C)(C)N [tabimorelin] | 0.97 | -0.49 | -1.39 | 2.19 | 0.56%
CCOC(=O)c1ccccc1OC(=O)CCCCCCCC(=O)Oc1ccccc1C(=O)OCC | 6.82 | 0.93 | -6.73 | -0.1 | -6.2%

SMILES | inhibition of SARS-CoV-2 cytopathic effect (1 nM) [%] | inhibition of SARS-CoV-2 cytopathic effect (8.33 nM) [%] | inhibition of SARS-CoV-2 cytopathic effect (100 nM) [%] | inhibition of SARS-CoV-2 cytopathic effect (833.33 nM) [%] | inhibition of SARS-CoV-2 cytopathic effect (10000 nM)
N#Cc1ccc(COC[C@H]2O[C@@H](n3c(NCc4ccc(Cl)c(Cl)c4)nc4c(N)ncnc43)[C@H](O)[C@@H]2O)cc1 | 2.98 | -0.66 | -1.89 | -0.44 | -3.34%
O=C(CCCCCCCn1cc(-c2cccnc2)nn1)Nc1ccccc1-c1ccccc1 | 0.38 | -1.7 | -14.1 | -14.7 | -12.8%
Cc1noc(NS(=O)(=O)c2cccc3c(N(C)C)cccc23)c1C | 0.18 | 0.76 | 0.03 | 1.44 | 0.04%
O=C(NCCN1CCCCC1)c1ccc(I)cc1 [N-[2-(piperidinylamino)ethyl]-4-iodobenzamide] | 0.64 | 2 | -0.15 | -2.57 | -1.77%
N=C(N)c1ccc(N2CCN(C3CCN(CC(=O)O)CC3)CC2)cc1 | -1.25 | 0.6 | 0.06 | -0.33 | 1.5%
NCCc1c[nH]c2ccc(O)cc12 [serotonin] | -0.73 | -0.57 | 2.41 | 2.28 | 0.37%
C#C[C@]1(O)CC[C@H]2[C@@H]3CCc4cc(OC5CCCC5)ccc4[C@H]3CC[C@@]21C [quinestrol] | -2.85 | -1.33 | -0.65 | 0.63 | 15.7% (active)
c1coc(CNc2ncnc3[nH]cnc23)c1 [kinetin] | -0.75 | 1.25 | 1.35 | 3.24 | 2.8%
Cn1cnc([N+](=O)[O-])c1Sc1ncnc2[nH]cnc12 [azathioprine] | -3.67 | 2.21 | 2.74 | 3.46 | -3.46%
CC(C)(C)CC(C)(C)c1cc(Cc2cc(C(C)(C)CC(C)(C)C)cc(-n3nc4ccccc4n3)c2O)c(O)c(-n2nc3ccccc3n2)c1 [bisoctrizole] | 0.77 | 2.98 | 2.99 | 1.93 | 3.96%
CC1(C)S[C@@H]2[C@H](NC(=O)[C@H](C(=O)O)c3ccsc3)C(=O)N2[C@H]1C(=O)O [ticarcillin] | -0.59 | -1.04 | -1.79 | 0.92 | -2.66%
CC(C)Cn1cnc2c(N)nc3ccccc3c21 [imiquimod] | 1.22 | 1.42 | -0.63 | 2.38 | 0.63%
O=C(O)CCCC[C@@H]1CCSS1 [thioctic-acid] | 0.04 | -0.43 | -1.56 | 1.13 | -3.32%
OCC(CO)N[C@H]1C[C@](O)(CO)[C@@H](O)[C@H](O)[C@H]1O [voglibose] | 0.63 | -8.33 | 1.72 | 2.63 | 2.03%
COc1cc(NC(=O)c2ccccn2)ccc1Cl | -0.99 | -1.87 | 1.63 | 2.18 | 1.18%
Cc1n[nH]c2ccc(-c3cncc(OC[C@@H](N)Cc4ccccc4)c3)cc12 | 1.18 | 0.14 | 4.58 | 4.63 | -13.2%
C[C@H]1O[C@H](O[C@H]2[C@H](O)[C@@H](O)[C@@H](O[C@H]3[C@H](O)[C@@H](O)C(O)O[C@@H]3CO)O[C@@H]2CO)[C@H](O)[C@@H](O)[C@@H]1N[C@H]1C=C(CO)[C@@H](O)[C@H](O)[C@H]1O (stereo not given in full) [acarbose] | 0.51 | 1.35 | -0.08 | -0.03 | -0.32%
Cn1c(CNc2ccc(C(=N)N)cc2)nc2cc(C(=O)N(CCC(=O)O)c3ccccn3)ccc21 [dabigatran] | -0.46 | 1.73 | -0.12 | 0.58 | 3.34%
